Bioassay records (PubChem)
Most compounds without a hit are left out; they make up all but 1.9% or so of the library.
aSyn yeast inh: rescues yeast growth from alpha-synuclein toxicity. Yeast expressing alpha-synuclein, growth rescue, BacTiter-Glo, 24 h. Potency, µM (highest dose often 46.1 µM), for the others: at the highest dose growth rescue (activation), hits mostly activators. 370,000 compounds, 0.14% hits; further: potency means the concentration at half of the fitted maximal effect; % of control where 0% means no effect; nearly all actives have a fitted effect of over 65% in size
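Readout is rescue of growth in alpha-synuclein-expressing yeast, so inhibitors of toxicity appear as activators. Growth after 24 hr at 30 deg C in galactose medium is quantified by luminescence.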
FUS yeast rescue: FUS proteinopathy suppression in yeast; Potency, µM (series often up to 76.6 µM), hits mostly activators; S. cerevisiae FUS-expressing, growth rescue, OD600, 24 h; 390,000 compounds, 0.24% hits;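 further: potency means the concentration at half of the fitted maximal effect; plate controls were DMSO vehicle for no effect and reference control for full effect; nearly all actives have a fitted effect of over 55% in size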
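Toxicity suppression screen in FUS-yeast. Cells induced with 2% galactose, starting OD 0.005, treated 24hr at 30C with compounds at multiple final concentrations; growth by OD600.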
PTHR1 agonist: PTHR1 (human) receptor agonism; Q03431; HEK293 GP2 PTHR1 cells, GloSensor cAMP luminescence, 1 h; Potency, µM (top dose mostly 115 µM), for the others: at the top dose activation, actives largely listed as activators; 410,000 compounds, 0.075% hits; AID 743266; further: potency means the concentration at half of the fitted maximal effect; nearly all actives have a fitted effect of over 55% in size
Target sequence (Q03431 whole entry, looked up): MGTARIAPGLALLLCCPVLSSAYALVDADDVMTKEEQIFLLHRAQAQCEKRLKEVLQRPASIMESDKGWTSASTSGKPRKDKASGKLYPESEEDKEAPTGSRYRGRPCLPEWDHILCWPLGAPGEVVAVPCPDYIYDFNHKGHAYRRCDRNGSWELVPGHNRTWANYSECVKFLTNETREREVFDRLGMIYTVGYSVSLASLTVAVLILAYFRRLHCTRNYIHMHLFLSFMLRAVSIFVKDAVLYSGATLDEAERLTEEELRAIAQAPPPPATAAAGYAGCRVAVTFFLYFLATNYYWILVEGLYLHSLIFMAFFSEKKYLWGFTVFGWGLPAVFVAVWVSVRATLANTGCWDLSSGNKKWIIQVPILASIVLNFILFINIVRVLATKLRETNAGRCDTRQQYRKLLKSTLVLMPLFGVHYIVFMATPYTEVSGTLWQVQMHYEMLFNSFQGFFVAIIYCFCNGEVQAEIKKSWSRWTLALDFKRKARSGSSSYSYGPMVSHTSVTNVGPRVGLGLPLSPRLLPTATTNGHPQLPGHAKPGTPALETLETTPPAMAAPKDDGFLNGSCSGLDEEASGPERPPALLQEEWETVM
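HEK-293-derived GP2 cells expressing PTHR1 and a GloSensor cAMP reporter, 3,000/well, plated overnight, given luciferin plus IBMX (each 0.5 mM as added) for 1 h at 37 °C, then compound for 1 h at 37 °C. Luminescence was read after 15 min at room temperature.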
LDHA block: LDHA (human) enzyme inhibition. P00338. purified LDHA, NADH/diaphorase-resazurin fluorescence; stronger effect = lower value. activity change, % (values are at about 110 or 230 µM). AID 1347041. 480,000 compounds, 0.15% hits; in the data active means activity change below about -30%; inconclusive means mostly about -25% to -30%;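 further: plate controls were DMSO wells for no effect and wells without enzyme for full effect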
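Remaining NADH was detected by diaphorase (0.133 mg/mL) converting 37 µM resazurin to fluorescent resorufin, read at 0 and 20 minutes. The preceding 5-minute room-temperature reaction used 2 nM LDHA, 0.2 mM sodium pyruvate and 0.06 mM NADH at pH 7.4.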
Abeta rescue: compounds reversing amyloid beta toxicity in yeast. AID 1347071. Potency, µM (doses to about 46.1 µM), hits mostly activators. yeast expressing A-beta42, growth rescue, OD600, 48 h; response scale: 0% DMSO, 100% iron-clioquinol control. 410,000 compounds, 0.063% hits; further: potency means the concentration at half of the fitted maximal effect; nearly all actives have a fitted effect of over 55% in size
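Growth rescue measured by 600 nm absorbance after 48 h yeast culture at 30 C with compound. Values normalized between DMSO and an equimolar ferric chloride plus clioquinol control.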
TDP-43 yeast inh: TDP-43 toxicity inhibition in yeast; Potency, µM (series often up to 46.1 µM), for the others: top-dose growth rescue (activation), usual class: activators; TDP-43 expressing yeast growth rescue, BacTiter-Glo, 24 h; AID 652104; 410,000 compounds, 1.8% hits; further: potency means the concentration at half of the fitted maximal effect; % of control where 0% means no effect; nearly all actives have a fitted effect of over 50% in size
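Yeast cells expressing TDP-43 under galactose induction are exposed to compounds for 24 hr at 30 deg C. BacTiter-Glo luminescence measures growth, so protective compounds score as activators.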
Starred values were filed as active, the others as inactive; i = inactive; ? = inconclusive; / = not tested or not shown; [ ] = another dose, or the depositor's remark. Unless noted, the call rests on the fitted dose curve; in most records, active means well fitted curve in the direction sought with a large enough effect; inconclusive means small, poorly fitted or top-dose-only effect, or another doubt; inactive means no such curve, though single readings can be large; an effect the other way counts as inactive or inconclusive.

SMILES | aSyn yeast inh | FUS yeast rescue | PTHR1 agonist | LDHA block | Abeta rescue | TDP-43 yeast inh
COC(=O)[C@]12C[C@H](CC(=O)NCC34CC5CC(CC(C5)C3)C4)C(=O)N(Cc3ccco3)C1=C[C@H](C(C)C)O[C@@H]2C1CC1 | / | 25.1µM* | / | / | / | /
Cc1cc(C)c(S(=O)(=O)N2CCN(C(=O)c3ccc(-n4nc(C)c(Cl)c4C)cc3)CC2)c(C)c1 | 27.2% | 15.8µM* | -10.6% | -0.1 | i | ?
O=C(COc1ccc2c3c(c(=O)oc2c1)CCC3)N1CCN(c2ccc(F)cc2)CC1 | 8.1% | i | -33.1% | -10.0 | i | 31.6µM*
c1ccc(OCc2nc(-c3ccncc3)no2)cc1 | 3.7% | i | i | -8.8 | i | 11.2µM*
CCOC(=O)C1CCCN(C(=O)c2sc(-c3ccccc3)nc2C)CC1 (stereo not given) | 12.7% | i | -69.0% | -6.0 | i | 0.0%
COc1ccc2c(CSc3nnnn3-c3ccccc3)cc(=O)oc2c1 | / | / | / | 6.7 | / | /
CCc1ccccc1N(C(C)=O)c1nc(COc2ccccc2C(N)=O)cs1 | / | / | / | -30.1* | / | /
CCC1c2ccsc2CCN1C(=O)/C=C/c1ccc(C)cc1 (stereo not given) | / | / | / | 13.3 | / | /
COC(=O)CN(C)C1CC(=O)N(c2ccc(Cl)cc2)C1=O (stereo not given) | 2.4% | i | -15.0% | -3.0 | i | 17.8µM*
COc1ccc(OC)c(CNC(=O)c2ccc(Sc3ccc(Cl)cc3)c(NC(C)=O)c2)c1 | / | ? | -3.7% | -9.1 | i | 24.6%
CCOc1ccc(/C=C/C(=O)Oc2ccccc2)cc1 | -1.3% | i | i | -9.6 | i | ?
CC(C)(C)C(=O)O/N=C1/C(=O)N(c2ccccc2)c2ccccc21 | 7.08µM* | i | -25.8% | -10.8 | i | ?
CCOC(=O)Cc1cc(=O)n2[nH]c(NCc3ccc(CC)cc3)nc2n1 | / | / | / | 26.3 | / | /
CC1CCCC(NC(=O)c2cccc(S(=O)(=O)N3CCN(c4ccccc4)CC3)c2)C1C (stereo not given) | -0.6% | i | -38.6% | -4.9 | i | 19.1%
O=C1CCCCC1C(Nc1ccc(Cl)cc1)c1ccccc1 (stereo not given) | -1.6% | i | -16.1%[57.5 µM] | 3.5 | i | ?
Fc1ccc(CSC2=NCCN2)c(Br)c1 | / | / | / | 0.7 | / | /
Cc1cccc(S(=O)(=O)NC(=O)C2(C)CCN2C(=O)c2ccccc2CCc2ccccc2)c1 (stereo not given) | -14.8% | i | -6.0% | -3.5 | i | 15.8µM*
C[C@]12CC[C@H](O)CC1=CCC1C2CC[C@@]2(C)C1CC[C@@H]2NCc1ccccc1 (stereo not given in full) | 1.4% | i | -12.8% | -16.2 | i | 1.12µM*
CCOc1ccccc1NC(=O)c1cccc2ccccc12 | -0.8% | i | -4.5% | -6.0 | i | 7.94µM*
O=c1c2ccccc2nc(/C=C/c2ccc(Cl)cc2)n1CCO | 5.1% | i | i | -3.7 | i | 11.2µM*
COC(=O)N[C@@H]1C[C@H]2[C@@H]3CC[C@H]4C[C@@H](OC)CC[C@]4(C)[C@H]3CC[C@@]12C | -18.3% | i | -23.3% | 0.7 | i | 28.2µM*
Cc1[nH]c(=S)c(C#N)c(C)c1CC(=O)c1ccc(Br)cc1 | -3.8% | i | 14.1µM* | -4.1 | i | 15.5%
Cc1cc(=O)oc2cc(OCc3nc(-c4ccccc4)no3)ccc12 | / | / | / | -3.1 | / | /
Cc1nc2c(-c3ccccc3)c(C)nn2c(C)c1CCC(=O)N1CCN(c2ccccc2)CC1 | / | i | -2.1% | -7.4 | i | 12.6µM*
COc1ccc(-c2cc(OC(=O)c3ccccc3C)c3c(C)oc(C)c3c(=O)c2)cc1 | / | i | -17.0% | 2.9 | i | 25.4%
